# Experiments:
# Assay in all cases: pooled miR-30 sensor sort-seq; sequence = guide strand
# Conditions in all cases: shRNA
# RSF1 = molecular target: RSF1
# RRP12 = molecular target: RRP12
# RPS6KA5 = molecular target: RPS6KA5
# RSPH9 = molecular target: RSPH9
# RWDD2B = molecular target: RWDD2B
# RYK = molecular target: RYK
# RXFP4 = molecular target: RXFP4
# RYR2 = molecular target: RYR2
# RTTN = molecular target: RTTN
# SASH1 = molecular target: SASH1
# SCGB1D4 = molecular target: SCGB1D4
# SEC62 = molecular target: SEC62
# SEC22B = molecular target: SEC22B
# SEC61B = molecular target: SEC61B
# Note: reference of the scale not given here.
sequence,measurement,setting,value
TTACCAAGGACCATGAACCTGG,sensor-assay potency score (higher = more potent),RSF1,0.217
TAGAATTTGTATCTTTCTCTGA,sensor-assay potency score (higher = more potent),RSF1,0.105
TTGTAAATCATTCTCACTGGGA,sensor-assay potency score (higher = more potent),RRP12,0.0361
TGTTCTTCTATGTACATTCTGA,sensor-assay potency score (higher = more potent),RSF1,0.345
TAGATCTTAGATTCCACTGTGC,sensor-assay potency score (higher = more potent),RRP12,0.564
TATGTAACTTCACAGCATCGAC,sensor-assay potency score (higher = more potent),RRP12,-0.864
TACACGTCAAACTTCGGTCATG,sensor-assay potency score (higher = more potent),RPS6KA5,-0.748
TAACTTCACAGCATCGACTGTC,sensor-assay potency score (higher = more potent),RRP12,0.541
TACAGCTGAAACAAGCTTCCTC,sensor-assay potency score (higher = more potent),RPS6KA5,0.279
TTCATCTCGAATGACTGGCTTA,sensor-assay potency score (higher = more potent),RPS6KA5,0.378
TTGAGCTCTGCTGACAGGGTGC,sensor-assay potency score (higher = more potent),RRP12,-0.0342
TATTTCTTTACCACGTCGCAAA,sensor-assay potency score (higher = more potent),RSF1,-1.15
TTCTTTTGGTACTTCTCCGTTG,sensor-assay potency score (higher = more potent),RSF1,-0.632
TTTTTCTCCATCAACAGTGAAA,sensor-assay potency score (higher = more potent),RPS6KA5,-1.03
TTTCTGGTGCTTGAGCTTCTGG,sensor-assay potency score (higher = more potent),RRP12,-0.862
TAGCCATAGTTCTTGGTGCGGG,sensor-assay potency score (higher = more potent),RSPH9,-0.956
TTCAACTTAGCTGAGACACCAG,sensor-assay potency score (higher = more potent),RRP12,-0.063
TCGACTGTCAGGTCACTCCTTC,sensor-assay potency score (higher = more potent),RRP12,-0.238
TTTGTTTGGATCTACTGTGAGA,sensor-assay potency score (higher = more potent),RPS6KA5,-1.04
TTGATCATCTTGTTCTTCTATG,sensor-assay potency score (higher = more potent),RSF1,-0.223
TTGCTCTCTAGGTAGGGCCGGA,sensor-assay potency score (higher = more potent),RRP12,-0.614
TCAACTTAGCTGAGACACCAGA,sensor-assay potency score (higher = more potent),RRP12,-0.378
TTCTTTTCTTTCTTCATCCAAA,sensor-assay potency score (higher = more potent),RSF1,-0.992
TTGATCTTCAGAAAAGTCTGGC,sensor-assay potency score (higher = more potent),RSF1,0.121
TTGAGATCCATCACTGATCTTG,sensor-assay potency score (higher = more potent),RSF1,0.36
TAAGGCAACATCCAAATCCTGC,sensor-assay potency score (higher = more potent),RSF1,-1.12
TCAATGACAGACACCAAGCGGG,sensor-assay potency score (higher = more potent),RSPH9,-0.168
TGCAGCTTCATCTTCTTCCTGC,sensor-assay potency score (higher = more potent),RRP12,0.0542
TTCTCCTAGATATCTCAGCTTG,sensor-assay potency score (higher = more potent),RPS6KA5,-0.946
TTTTTATGCACACACTTTCGAC,sensor-assay potency score (higher = more potent),RPS6KA5,-1.13
TAGCTCAACAGGCTCCCTGAAA,sensor-assay potency score (higher = more potent),RSPH9,-1.11
TTTAGCTCAACAGGCTCCCTGA,sensor-assay potency score (higher = more potent),RSPH9,-0.548
TTGATCTGGACCACTATTTCTT,sensor-assay potency score (higher = more potent),RSPH9,-0.0516
TAATTCATCTCGAATGACTGGC,sensor-assay potency score (higher = more potent),RPS6KA5,0.637
TTACTTTAGAATTTGTATCTTT,sensor-assay potency score (higher = more potent),RSF1,0.216
TTCTTCATGATTTCCACCGCGC,sensor-assay potency score (higher = more potent),RPS6KA5,0.302
TTTCTGTGAACTCTTCTGCAAA,sensor-assay potency score (higher = more potent),RPS6KA5,-1.11
TTTGAGATTGTCATCAAACTGA,sensor-assay potency score (higher = more potent),RSF1,0.222
TTCCACACAAACAACACCAGGT,sensor-assay potency score (higher = more potent),RWDD2B,0.95
TTGTAGCACATTTTCCTTCGTT,sensor-assay potency score (higher = more potent),RYK,0.000719
TAGAAGGGCGGCTCTCCCGGGG,sensor-assay potency score (higher = more potent),RXFP4,-0.734
TATTGCTATATCCTTCACCTTG,sensor-assay potency score (higher = more potent),RYK,-0.912
TACAGCACAGGGTTGAGGCAGC,sensor-assay potency score (higher = more potent),RXFP4,-0.483
TTCAGTATACAAACATCTCCAT,sensor-assay potency score (higher = more potent),RWDD2B,0.0635
TTTCAGTTCTGCTACAGCCAGC,sensor-assay potency score (higher = more potent),RWDD2B,-0.902
TATTCGGTAACCATCTTTCAGG,sensor-assay potency score (higher = more potent),RYK,-0.693
TCTTCTTTTCAATACAATCTTT,sensor-assay potency score (higher = more potent),RWDD2B,-0.675
TTGAAGACGAAGGTGTCTGAAG,sensor-assay potency score (higher = more potent),RXFP4,-0.402
TTGCTTGCGACCCACCGCCTGC,sensor-assay potency score (higher = more potent),RXFP4,-0.81
TAGCTGGTGGTGATGACGCCCA,sensor-assay potency score (higher = more potent),RXFP4,-0.885
TCTTGCAGAGGGCACCTCCGAA,sensor-assay potency score (higher = more potent),RXFP4,-1.29
TCCATTAACACTGAACACTTTT,sensor-assay potency score (higher = more potent),RWDD2B,-0.901
TAGAATATTCTTTCTTTTGCAT,sensor-assay potency score (higher = more potent),RWDD2B,0.0563
TCAGGAGACAGTACAGCACAGG,sensor-assay potency score (higher = more potent),RXFP4,-0.981
TTCATTATTATCCATCACCGAA,sensor-assay potency score (higher = more potent),RYR2,-1.08
TTAATAACCAGCTCTCTTCTGT,sensor-assay potency score (higher = more potent),RTTN,0.265
TTTCCTGTCAGTAACTTCCATG,sensor-assay potency score (higher = more potent),RTTN,-0.534
TCAACTGACTGGACTGTGCTTC,sensor-assay potency score (higher = more potent),RWDD2B,0.407
TTACTGCACAACAAACCCCTAC,sensor-assay potency score (higher = more potent),RYK,-0.546
TTGTCTGTGATCTTAACTTGAA,sensor-assay potency score (higher = more potent),RYK,-0.554
TTGTATTATCTCCTTTTCCAGA,sensor-assay potency score (higher = more potent),RYK,-1.16
TCAGTATACAAACATCTCCATG,sensor-assay potency score (higher = more potent),RWDD2B,-1.45
TTTTTCGTCAGATACATCCAGG,sensor-assay potency score (higher = more potent),RWDD2B,-0.29
TTGGACATGTGTAAGTTTCTTG,sensor-assay potency score (higher = more potent),RWDD2B,0.645
TTGATAGTAAAGTAGACTTTTG,sensor-assay potency score (higher = more potent),RWDD2B,-1.18
TTTTCATCTATTAAAATCCCAT,sensor-assay potency score (higher = more potent),RYK,-0.695
TAACACTGAACACTTTTTCTTC,sensor-assay potency score (higher = more potent),RWDD2B,-0.298
AACTTCACCAGGACACCCCAGA,sensor-assay potency score (higher = more potent),RXFP4,-1.12
TATGCTATGATTTTCTTCCAGA,sensor-assay potency score (higher = more potent),RYR2,-0.61
TAGCGAGCAACGCTCAGCGCTG,sensor-assay potency score (higher = more potent),RXFP4,-1.3
TAGACGTTGAGGACAGTGGCCG,sensor-assay potency score (higher = more potent),RXFP4,0.159
TTTAGAGTTATCCTCTCTCTGG,sensor-assay potency score (higher = more potent),RYK,-0.8
TTTCATACTATGAAGGTGCAAA,sensor-assay potency score (higher = more potent),RYK,-0.131
TAGGAATTTGACAGGCATCGGA,sensor-assay potency score (higher = more potent),RXFP4,0.2
TTTTTGTAGCACATTTTCCTTC,sensor-assay potency score (higher = more potent),RYK,-0.15
TTGAAGACAAACCATTTCCCAG,sensor-assay potency score (higher = more potent),RYK,-0.946
AGGAATTTGACAGGCATCGGAG,sensor-assay potency score (higher = more potent),RXFP4,-1.05
TAACTGTTTTGACAAATGCTTG,sensor-assay potency score (higher = more potent),RYK,-1.47
TTTCGTAGCATCCTGAGTCTCG,sensor-assay potency score (higher = more potent),SASH1,0.799
TGATCTCAGAAGCAACAGCTGG,sensor-assay potency score (higher = more potent),SCGB1D4,-1.12
TGACTTTTCCTCACTGTCGGAC,sensor-assay potency score (higher = more potent),SEC62,-0.575
TTCTAATACACATCTCTGTGAG,sensor-assay potency score (higher = more potent),SEC22B,0.118
TCTTCTGTGTAGAATCGCCACA,sensor-assay potency score (higher = more potent),SEC61B,-0.746
TTGGATTCTAATACACATCTCT,sensor-assay potency score (higher = more potent),SEC22B,0.391
